Among the data in PubChem BioAssay are growth inhibition, inhibition and outcome values, retold here.

A number with no mark means an inactive call. For part of these data: Measured potencies and affinities stand elsewhere. Active and inactive are the calls of the source. Unless noted, no rule for the calls is given here.

Assay [1] is described as follows: antimalarial activity against Dd2 strain (AID 2302;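 active = growth inhibition above 50% at the single 2 µM test dose, taken to imply half-maximal potency below 2 µM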;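 also: 0% = DMSO untreated growth and 100% = chloroquine plus artemisinin killed control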). The following applies: P. falciparum Dd2 in RBCs, LDH growth readout, 72 h; at 2 µM; active compounds read high.
Assay [2] in a line: HepG2 cytotoxicity, primary screen, cytotoxicity control for P. falciparum antimalarial project, cell-based, ATP luminescence (AID 2303;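 active = inhibition above 50%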;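 also: 0% = DMSO wells and 100% = digitonin-killed cells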). The following applies: HepG2 viability, 24-48 h, at 10 µM, active compounds read high.
Assay [3] concerns the target L-lactate dehydrogenase (Plasmodium falciparum (isolate CDC / Honduras)) (UniProt Q27743). Nature of the assay: PfLDH activity inhibition – cell lysate, 3D7 strain, counter-screen for P. falciparum growth inhibition project (AID 2304).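 Also: 0% = vehicle and 100% = reference inhibitor.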 The following applies: P. falciparum 3D7 crude extract, LDH APAD/NBT absorbance; at 2 µM; active compounds read high.
The nature of assay [4]: inhibition of 3D7 malaria parasite growth – strain 3D7 (AID 2306).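 Also: 0% = DMSO wells and 100% = chloroquine plus artemisinin control wells.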 The following applies: P. falciparum 3D7 erythrocytic growth, LDH absorbance, 72 h; at 2 µM; active compounds read high.
Assay [5] deals with Calcium-dependent protein kinase 1 (Plasmodium falciparum (isolate 3D7)) (UniProt P62344). Nature of the assay: PfCDPK1 kinase inhibitors, biochemical, TCAMS library (AID 1159585; cut-off not given, nearly all actives have IC50 up to about 0.98 µM;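 also: inhibitors leave more ATP so luminescence rises with inhibition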). The following applies: recombinant PfCDPK1, Kinase-Glo ATP depletion luminescence. For orientation: Kinase-Glo measures the ATP left after a reaction by luminescence.
Assay [6] deals with Plasmodium falciparum protein kinase 6 (PK6, PF3D7_1337100) (UniProt Q8IDW1). Nature of the assay: PfPK6 kinase inhibitors, biochemical, TCAMS library (AID 1159586). The following applies: recombinant PfPK6, Kinase-Glo ATP depletion luminescence.
The target in assay [7] is Protein kinase 7 (PK7), Plasmodium falciparum 3D7 (PF3D7_0213400) (UniProt Q7YTF7). In words: inhibition of Plasmodium PK7 catalytic activity – biochemical, TCAMS antimalarial set, Kinase-Glo luminescence (AID 1159587). The following applies: recombinant PfPK7, Kinase-Glo ATP depletion luminescence.
Assay [8] addresses Calcium-dependent protein kinase 4 (Plasmodium falciparum (isolate 3D7)) (UniProt Q8IBS5). In words: PfCDPK4 kinase inhibitors, biochemical, TCAMS library (AID 1159588; cut-off not given, nearly all actives have IC50 up to about 0.91 µM). The following applies: recombinant PfCDPK4, Kinase-Glo ATP depletion luminescence.

Protein kinase 7 (PK7), Plasmodium falciparum 3D7 (PF3D7_0213400), sequence (Q7YTF7 1-343): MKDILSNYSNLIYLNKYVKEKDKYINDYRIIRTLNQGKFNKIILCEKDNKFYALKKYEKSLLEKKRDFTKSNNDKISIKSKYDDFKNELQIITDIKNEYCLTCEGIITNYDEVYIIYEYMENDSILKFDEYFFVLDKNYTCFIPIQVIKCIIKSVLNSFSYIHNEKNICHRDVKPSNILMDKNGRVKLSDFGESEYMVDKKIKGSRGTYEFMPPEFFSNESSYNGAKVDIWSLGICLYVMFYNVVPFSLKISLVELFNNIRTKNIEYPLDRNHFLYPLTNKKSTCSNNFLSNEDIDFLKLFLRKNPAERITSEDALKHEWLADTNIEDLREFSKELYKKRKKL
Calcium-dependent protein kinase 1 (Plasmodium falciparum (isolate 3D7)), sequence (P62344 whole entry, looked up): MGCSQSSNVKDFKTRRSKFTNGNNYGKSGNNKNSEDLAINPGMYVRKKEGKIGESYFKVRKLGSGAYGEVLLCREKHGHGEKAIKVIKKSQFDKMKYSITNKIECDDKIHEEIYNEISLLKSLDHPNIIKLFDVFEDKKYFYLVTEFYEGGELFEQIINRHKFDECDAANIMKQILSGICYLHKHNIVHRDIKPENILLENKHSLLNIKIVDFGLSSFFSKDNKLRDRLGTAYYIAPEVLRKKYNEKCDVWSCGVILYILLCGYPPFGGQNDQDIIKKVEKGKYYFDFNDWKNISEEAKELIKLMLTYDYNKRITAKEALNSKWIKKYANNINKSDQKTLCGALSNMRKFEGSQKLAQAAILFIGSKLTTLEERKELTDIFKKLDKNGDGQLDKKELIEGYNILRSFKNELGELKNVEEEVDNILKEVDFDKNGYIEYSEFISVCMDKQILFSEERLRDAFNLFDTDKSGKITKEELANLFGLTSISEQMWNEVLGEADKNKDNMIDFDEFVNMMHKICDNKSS
Calcium-dependent protein kinase 4 (Plasmodium falciparum (isolate 3D7)), sequence (Q8IBS5 whole entry, looked up): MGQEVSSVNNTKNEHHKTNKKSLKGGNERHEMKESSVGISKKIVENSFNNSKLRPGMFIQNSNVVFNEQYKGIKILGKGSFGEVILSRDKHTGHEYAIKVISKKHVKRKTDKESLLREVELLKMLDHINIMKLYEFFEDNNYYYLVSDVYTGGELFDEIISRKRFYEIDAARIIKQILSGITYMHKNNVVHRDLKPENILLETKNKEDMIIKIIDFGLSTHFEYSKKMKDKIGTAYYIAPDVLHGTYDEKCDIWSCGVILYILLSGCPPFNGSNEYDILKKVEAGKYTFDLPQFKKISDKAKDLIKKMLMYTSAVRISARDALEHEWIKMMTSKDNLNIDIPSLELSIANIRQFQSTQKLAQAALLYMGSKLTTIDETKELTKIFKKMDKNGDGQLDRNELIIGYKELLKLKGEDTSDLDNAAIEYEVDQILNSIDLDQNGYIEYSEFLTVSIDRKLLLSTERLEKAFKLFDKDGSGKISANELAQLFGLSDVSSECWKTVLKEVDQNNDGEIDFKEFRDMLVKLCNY
L-lactate dehydrogenase (Plasmodium falciparum (isolate CDC / Honduras)), sequence (Q27743 whole entry, looked up): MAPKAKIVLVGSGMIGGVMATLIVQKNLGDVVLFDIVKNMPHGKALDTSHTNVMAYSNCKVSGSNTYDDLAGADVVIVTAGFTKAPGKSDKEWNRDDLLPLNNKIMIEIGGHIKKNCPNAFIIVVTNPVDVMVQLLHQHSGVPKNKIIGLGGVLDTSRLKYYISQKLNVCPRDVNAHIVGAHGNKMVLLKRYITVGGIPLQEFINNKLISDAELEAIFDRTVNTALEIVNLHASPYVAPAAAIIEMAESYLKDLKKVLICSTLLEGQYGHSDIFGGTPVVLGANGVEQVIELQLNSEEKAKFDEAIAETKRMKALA
Plasmodium falciparum protein kinase 6 (PK6, PF3D7_1337100), sequence (Q8IDW1 1-305): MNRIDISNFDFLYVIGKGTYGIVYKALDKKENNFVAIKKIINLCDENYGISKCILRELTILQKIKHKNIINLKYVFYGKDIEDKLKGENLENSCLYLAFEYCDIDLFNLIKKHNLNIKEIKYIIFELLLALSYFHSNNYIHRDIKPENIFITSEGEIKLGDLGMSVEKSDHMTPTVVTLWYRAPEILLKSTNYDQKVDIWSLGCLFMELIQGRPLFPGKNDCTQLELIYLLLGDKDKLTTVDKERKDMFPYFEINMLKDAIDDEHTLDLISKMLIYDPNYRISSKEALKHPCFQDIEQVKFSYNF

Regarding `COc1ccc(CCNC(=O)c2ccc(-n3cc(NC(=O)c4cccnc4)cn3)cc2)cc1OC`, the growth inhibition in assay [1] was 89% (active); in assay [4], 90% (active). For the same molecule, the inhibition (commonly the drop in the measured response relative to a control, in per cent) in assay [2] was 17%; in assay [3], 3%. Moreover, the result in assay [5], in assay [6], in assay [7] and in assay [8] was inactive.
`COc1ccc(C(c2ccc(N(C)C)cc2)c2ccc(N(C)C)cc2)cc1`: the growth inhibition in assay [1] is 99% (active); in assay [4], 101% (active). Moreover, the inhibition is 72% (active) in assay [2] and 1% in assay [3]. Also, the outcome in assay [5], in assay [6], in assay [7] and in assay [8] was inactive.
Take `O=C(/C=C/c1ccc(Cl)c(Cl)c1)NCCCCCN1CCCN(C(=O)Nc2ccc(Cl)cc2)CC1`: the growth inhibition in assay [1] was -5%; in assay [4], 100% (active). Moreover, the inhibition is 21% in assay [2] and -5% in assay [3]. The result in assay [5], in assay [6], in assay [7] and in assay [8] was inactive.
Regarding `COc1ccc(CNCc2ccc(-c3ccc(-c4nc5ccc(C(F)(F)F)cc5[nH]4)cc3)cc2)cc1`, the growth inhibition was 99% (active) in assay [1] and 102% (active) in assay [4]. Besides, the inhibition in assay [2] was 75% (active); in assay [3], 7%. Moreover, the result in assay [5], in assay [6], in assay [7] and in assay [8] was inactive.
As to `Cc1[nH]c(C)c(-c2ccc(-c3ccc(Cl)cc3)nc2)c(=O)c1Br`, the growth inhibition in assay [1] was 96% (active); in assay [4], 97% (active). The inhibition in assay [2] was 21%; in assay [3], 3%. For the same molecule, the outcome in assay [5], in assay [6], in assay [7] and in assay [8] was inactive.
As to `CN(Cc1ccc(NC(=O)CCC2CCN(C(=O)/C=C/c3ccc(Cl)c(Cl)c3)CC2)cc1)C1CCOCC1`, the values for the growth inhibition in assay [1] and in assay [4] were 2% and 94% (active), respectively. The inhibition in assay [2] is 10%; in assay [3], 0%. Besides, the outcome in assay [5], in assay [6], in assay [7] and in assay [8] was inactive.
For `O=C(Nc1cccc(-c2nn3ccccc3c2-c2ccnc(Nc3cccc(F)c3)n2)c1)c1c(F)ccc(F)c1F`, the results for the growth inhibition in assay [1] and in assay [4] were 73% (active) and 96% (active), respectively. The inhibition in assay [2] is 33%; in assay [3] it was -1%. The outcome in assay [5], in assay [6], in assay [7] and in assay [8] was inactive.
On to `CCC(CC)NCc1c(O)ccc2c(CNC(CC)CC)c(O)ccc12`, for which the growth inhibition in assay [1] was 94% (active); in assay [4], 100% (active). The inhibition in assay [2] was 4%; in assay [3] it was 0%. Further, the outcome in assay [5], in assay [6], in assay [7] and in assay [8] was inactive.
For the molecule `COc1ccc(-c2cccc(CNC3CCN(CC4Cn5c(=O)ccc6ccc(F)c4c65)CC3)c2)cc1` (stereo not drawn), the values for the growth inhibition in assay [1] and in assay [4] were 74% (active) and 101% (active), respectively. Further, the inhibition in assay [2] is 22%; in assay [3] it was 0%. For the same molecule, the outcome in assay [5], in assay [6], in assay [7] and in assay [8] was inactive.
Turning to `COc1cc2nc(N(C)C)nc(Nc3ccc4c(cnn4Cc4ccccc4)c3)c2cc1OC`, the growth inhibition was 102% (active) in assay [1] and 100% (active) in assay [4]. The figures for the inhibition in assay [2] and in assay [3] were 90% (active) and -4%, respectively. In addition, the result in assay [5], in assay [6], in assay [7] and in assay [8] was inactive.
`Cc1ccc(NC(=O)c2ccnc(N3CCN(c4ccncc4)CC3)c2)cc1F`: the growth inhibition in assay [1] was 12%; in assay [4], 94% (active). Moreover, the inhibition is 43% in assay [2] and -2% in assay [3]. Besides, the outcome in assay [5], in assay [6], in assay [7] and in assay [8] was inactive.
Turning to `CC(C)NCc1cccc(-c2ccc(-c3nc4ccc(C(F)(F)F)cc4[nH]3)cc2)c1`, the growth inhibition in assay [1] is 96% (active); in assay [4], 99% (active). In addition, the values for the inhibition in assay [2] and in assay [3] were 7% and -6%, respectively. The outcome in assay [5], in assay [6], in assay [7] and in assay [8] was inactive.
Take `CCCc1cccc(OC)c1OCCCON1C(N)=NC(N)=NC1(C)C`: the growth inhibition in assay [1] was 97% (active); in assay [4], 94% (active). The inhibition is 65% (active) in assay [2] and 5% in assay [3]. Besides, the outcome in assay [5], in assay [6], in assay [7] and in assay [8] was inactive.
In the case of `Clc1ccc(C=NNc2ccnc3ccccc23)cc1`, the growth inhibition in assay [1] was 97% (active); in assay [4], 100% (active). For the same molecule, the inhibition in assay [2] is 5%; in assay [3], 1%. For the same molecule, the outcome in assay [5], in assay [6], in assay [7] and in assay [8] was inactive.
On to `C=CCOC(=O)N1CCC(CNCc2cccc(-c3cccc(-c4nc5c(C)cccc5[nH]4)c3)c2)C1` (stereo not drawn), for which the growth inhibition in assay [1] was 69% (active); in assay [4], 102% (active). For the same molecule, the values for the inhibition in assay [2] and in assay [3] were 22% and -2%, respectively. For the same molecule, the outcome in assay [5], in assay [6], in assay [7] and in assay [8] was inactive.
Turning to `Cc1[nH]c(C)c(-c2ccc(C(=O)c3ccccc3)cc2)c(=O)c1Br`, the growth inhibition in assay [1] was 96% (active); in assay [4], 95% (active). Moreover, the inhibition in assay [2] was -10%; in assay [3], 1%. The result in assay [5], in assay [6], in assay [7] and in assay [8] was inactive.
Take `O=S(=O)(NCCN1CCCC1)c1ccc(-c2cccc(CNCc3ccc(F)cc3)c2)s1`: the growth inhibition in assay [1] was 50% (active); in assay [4], 99% (active). Also, the inhibition in assay [2] was 48%; in assay [3], 4%. The result in assay [5], in assay [6], in assay [7] and in assay [8] was inactive.
Regarding `CCC(CC)(Cc1ccccc1)NC(=O)[C@H](CC1CCCCC1)Nc1ccc(C#N)c2ccccc12`, the growth inhibition is 76% (active) in assay [1] and 95% (active) in assay [4]. Also, the inhibition in assay [2] is 4%; in assay [3] it was -5%. The outcome in assay [5], in assay [6], in assay [7] and in assay [8] was inactive.
`COc1cc(C(=O)NCc2nn(CCN3CCC(N4CCCC4)CC3)cc2-c2ccc(Cl)c(Cl)c2)cc(OC)c1OC`: the growth inhibition in assay [1] was -8%; in assay [4], 97% (active). Also, the inhibition in assay [2] was 16%; in assay [3] it was -1%. The result in assay [5], in assay [6], in assay [7] and in assay [8] was inactive.
On to `O=C1COc2ccc(S(=O)(=O)N3CCC[C@@H]3CCN3CCC(c4c[nH]c5cnccc45)CC3)cc2N1`, for which the growth inhibition is 6% in assay [1] and 101% (active) in assay [4]. The inhibition in assay [2] is -8%; in assay [3] it was 1%. The result in assay [5], in assay [6], in assay [7] and in assay [8] was inactive.
Turning to `c1cc(CNCCN2CCNCC2)cc(-c2cccc(-c3nc4ccccc4[nH]3)c2)c1`, the growth inhibition in assay [1] was 1%; in assay [4] it was 89% (active). The inhibition in assay [2] is 11%; in assay [3], -3%. Besides, the result in assay [5], in assay [6], in assay [7] and in assay [8] was inactive.
